# Measurements as given in PubChem BioAssay (NCI).
# This is part of a sample that, as a whole, favours compounds with a hit. Of some 83,000 tested, about 20% had one in any assay.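 For each line, cells grew in 96-well plates with the test compound present at a single concentration for 48 hours.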 Activity calls are given as the source filed them. Rule for the calls: active = growth percent below 10; inactive = the rest.
# System: SF-539 CNS
# Assay: NCI-60 one-dose screen, 48 h (100 = growth as untreated, 0 = no growth, -100 = all killed)
# Conditions: 10 µM unless noted
row,SMILES,growth
1,c1csc(-c2cnc3nonc3n2)c1,96.8% (inactive)
2,CC1(C)CC(=O)c2cc3c(N)c(C(=O)Nc4ccc(Cl)cc4)sc3nc2C1,114% (inactive)
3,CN1C(=O)C(C(=O)/C=C/c2ccccc2C(=O)O)C(=O)N(C)C1=O,104% (inactive)
4,CC(NC(=O)c1ccccc1)C(=O)Nc1ccccc1 (stereo not given),97.2% (inactive)
5,CN1CCC2(CC1)N=C(SCC(=O)Nc1cnc3ccccc3c1)C(c1ccc(Br)cc1)=N2,51.6% (inactive)
6,CSc1nc(N)c2[nH]c(-c3cc4ccccc4[nH]c3=O)nc2n1,102% (inactive)
7,C=CC(=O)N1CN(C(=O)C=C)CN(C(=O)C=C)C1,71.7% (inactive)
8,CC(C)(C)[Si](C)(C)OC1[C@@H](O[Si](C)(C)C(C)(C)C)[C@@H](CNC(=O)NC(=O)NC(=O)CCl)O[C@H]1n1cnc2c(NC(=O)Nc3ccccc3)ncnc21 (stereo not given in full),82.7% (inactive)
9,CCCCCCCC/C=C/CCCCCCCC1=NC(C)(C)CN1c1ccccc1,96.9% (inactive)
10,CCCCCCCCN(CCCCCCCC)C(=O)CCl,106% (inactive)
11,COc1cc(OC)c(Cl)cc1N,95.4% (inactive)
12,CNC(=O)c1c(NC(=O)c2ccc(C(C)C)cc2)sc2c1CCC(=O)C2,-63.7% (active)
13,COc1nccc2c(Sc3ccccc3)nc(N)nc12,119% (inactive)
14,Nc1c(C(=O)Nc2ccccc2)sc2nc3c(cc12)C(=O)CCC3,0.845% (active)
15,CCC(=O)NC1=C(Cl)C(=O)C(NC(=O)CC)=C(Cl)C1=O,117% (inactive)
16,CCCCCCCCCCCCC1CCC(=O)O1 (stereo not given),89.8% (inactive)
17,CCN1C(=O)N(CC)C2C1NC(=O)N2/N=C/C=C/c1ccccc1 (stereo not given),25% (inactive)
18,CN(C)CCCN1c2ccccc2CCc2ccccc21,117% (inactive)
19,CC(CN1CCN(CC(C)Nc2ccnc3cc(Cl)ccc23)CC1)Nc1ccnc2cc(Cl)ccc12 (stereo not given),-82.4% (active)
20,S=C(S)Oc1cccc2cccnc12,118% (inactive)
21,CCn1c(Cc2ccccc2Nc2c(Cl)cccc2Cl)nnc1SCC(=O)Nc1cccc(OC)c1,105% (inactive)
22,CCc1onc(-c2ccc(OC)cc2)c1-c1ccccc1OCCN(CC)CC,90.2% (inactive)
23,COc1ccc(-c2cc(-c3ccc(OC)cc3)c3sc(=O)[nH]c3n2)cc1,81.8% (inactive)
24,COc1ccc2nc3ccccc3c(NCc3ccc(C)cc3)c2c1,10.7% (inactive)
25,CS(=O)(=O)c1ccc(C(=O)Nc2ccc(Cl)c(-c3ccccn3)c2)c(Cl)c1,19.6% (inactive)
